PubChem BioAssay
Where “and” joins values, the source holds several entries; their conditions need not be identical. Equal values may be shown once. Where a structure was tested more than once in an assay, its records may differ in their call. Calls of active or inactive are those of the source. Cut-off read from the data, not from the text of the source: active = fold change permeability below about 0.7 or above about 1.3; inactive = in between.

Test: compounds altering in vitro BBB leakiness – cell-based, FITC-avidin fluorescence, HTS, primary screen (AID 1963498); note: test concentration not given here
Conditions: brain endothelial barrier, actives lie on both sides

**Q.** Which fold change permeability does the source give for `COc1ccc(S(=O)(=O)Nc2nc(-c3cccc([N+](=O)[O-])c3)cs2)cc1OC` here?
**A.** 0.9 (inactive)

**Q.** Which fold change permeability does the source give for `CN(C)CCCC1(c2ccc(F)cc2)OCc2cc(C#N)ccc21` (centres undefined) here?
**A.** 0.9 (inactive)

**Q.** Which fold change permeability does the source give for `Cc1cc(CN2CCN(c3c(Br)cnc4nc(-c5ccc(N6CCN(C)CC6)cc5)[nH]c34)CC2)no1` here?
**A.** 1.4 (active)

**Q.** With `Cc1ccccc1C(OCCN(C)C)c1ccccc1` (centres undefined) as the compound, how does the fold change permeability read?
**A.** 1 (inactive)

**Q.** With `COc1cccc2c(NCc3ccccc3)nc(-n3c(N)nc4ccccc43)nc12` as the compound, how does the fold change permeability read?
**A.** 0.9 (inactive)

**Q.** With `O=C(NCc1ccc(F)cc1)C1CCN(S(=O)(=O)c2cc(Cl)cc(Cl)c2)CC1` as the compound, how does the fold change permeability read?
**A.** 1.5 (active)

**Q.** With `CC1CNCCN1S(=O)(=O)c1cccc2cnccc12` (centres undefined) as the compound, how does the fold change permeability read?
**A.** 1.1 (inactive)

**Q.** With `CC(C)(C)c1ccc(CN2CCN(C(c3ccccc3)c3ccc(Cl)cc3)CC2)cc1` (centres undefined) as the compound, how does the fold change permeability read?
**A.** 1.6 (active)

**Q.** For `C[C@@]12C(=O)OC(=O)[C@]1(C)[C@H]1CC[C@@H]2O1`, which fold change permeability is on record?
**A.** 1.1 (inactive)

**Q.** For `OCCN1CCN(CC/C=C2/c3ccccc3Sc3ccc(C(F)(F)F)cc32)CC1`, which fold change permeability is on record?
**A.** 1.2 (inactive)

**Q.** With `CC(=O)Nc1ccc(C(=O)Nc2ccc(F)cc2N)cc1` as the compound, how does the fold change permeability read?
**A.** 0.8 (inactive)

**Q.** Which fold change permeability does the source give for `Oc1ccc2ccccc2c1SSc1c(O)ccc2ccccc12` here?
**A.** 1.6 (active)

**Q.** For `c1ccc2c(CC3=NCCN3)cccc2c1`, which fold change permeability is on record?
**A.** 0.9 (inactive)

**Q.** For `COc1ccccc1N1CCN(CCN(C(=O)C2CCCCC2)c2ccccn2)CC1`, which fold change permeability is on record?
**A.** 2 (active)

**Q.** With `C=CC(N)CCC(=O)O` (centres undefined) as the compound, how does the fold change permeability read?
**A.** 1.5 (active)

**Q.** For `CN1CCC(=C2c3ccccc3C=Cc3ccccc32)CC1`, which fold change permeability is on record?
**A.** 1.1 (inactive)

**Q.** For `Cc1cccc(C2CN(C)CCc3c2cc(O)c(O)c3Cl)c1` (centres undefined), which fold change permeability is on record?
**A.** 0.7 (active)

**Q.** Which fold change permeability does the source give for `c1ccc(Cn2c(NCc3ccco3)nc3ccccc32)cc1` here?
**A.** 1.6 (active)

**Q.** With `CC(N)=O` as the compound, how does the fold change permeability read?
**A.** 0.9 (inactive)

**Q.** Which fold change permeability does the source give for `O=C1NC(=O)C(c2ccccc2)(c2ccccc2)N1` here?
**A.** 1.3 (active) and 1.1 (inactive)

**Q.** Which fold change permeability does the source give for `CCCCS(=N)(=O)CCC(N)C(=O)O` (centres undefined) here?
**A.** 1.1 (inactive)

**Q.** For `CCN(CC)S(=O)(=O)Nc1cccc(-c2ccc3c(NC(=O)C4CC4)n[nH]c3c2)c1`, which fold change permeability is on record?
**A.** 1.6 (active)

**Q.** Which fold change permeability does the source give for `N#Cc1cc2nc(O)c(O)nc2cc1[N+](=O)[O-]` here?
**A.** 1.2 (inactive)

**Q.** For `C=CCN1CCc2c(cc(O)c(O)c2Br)[C@@H](c2ccccc2)C1`, which fold change permeability is on record?
**A.** 1 (inactive)

**Q.** Which fold change permeability does the source give for `CC/C(=N\NC(=O)c1ccnc(NCCCN2CCOCC2)c1)c1ccc(Cl)cc1O` here?
**A.** 0.8 (inactive)

**Q.** With `CC(N=C(NC#N)Nc1ccncc1)C(C)(C)C` (centres undefined) as the compound, how does the fold change permeability read?
**A.** 0.9 (inactive)

**Q.** With `Cc1ccc2c(c1CCC(=O)O)CC[C@@H](NS(=O)(=O)c1ccc(Cl)cc1)C2` as the compound, how does the fold change permeability read?
**A.** 0.8 (inactive)

**Q.** For `CN(C)c1cc2c(Nc3ccc4c(cnn4Cc4ccccc4)c3)ncnc2cn1`, which fold change permeability is on record?
**A.** 3.5 (active)

**Q.** With `CC[C@H]1OC(=O)[C@H](C)C(=O)[C@H](C)[C@@H](O[C@@H]2O[C@H](C)C[C@H](N(C)C)[C@H]2O)[C@](C)(OC)C[C@@H](C)C(=O)[C@H](C)[C@H]2N(CCCCn3cnc(-c4cccnc4)c3)C(=O)O[C@]12C` as the compound, how does the fold change permeability read?
**A.** 0.7 (active)

**Q.** For `Nc1nc2ccc(Cl)cc2c2nc(-c3ccco3)nn12`, which fold change permeability is on record?
**A.** 1.3 (active)

**Q.** With `Nc1ccc(-c2ccc3ccccc3n2)cc1` as the compound, how does the fold change permeability read?
**A.** 1.1 (inactive)

**Q.** For `O=C(Nc1cccc(C(=O)Nc2ccc(S(=O)(=O)O)c3cc(S(=O)(=O)O)cc(S(=O)(=O)O)c23)c1)Nc1cccc(C(=O)Nc2ccc(S(=O)(=O)O)c3cc(S(=O)(=O)O)cc(S(=O)(=O)O)c23)c1`, which fold change permeability is on record?
**A.** 0.9 (inactive)

**Q.** With `OCCN1CCN(CCCN2c3ccccc3C=Cc3ccccc32)CC1` as the compound, how does the fold change permeability read?
**A.** 1.2 (inactive)

**Q.** With `C[C@]12CC[C@@H]3c4ccc(O)cc4CC[C@H]3[C@@H]1CCC2=O` as the compound, how does the fold change permeability read?
**A.** 0.9 (inactive)

**Q.** With `CNC1(C)C2CCC(C2)C1(C)C` (centres undefined) as the compound, how does the fold change permeability read?
**A.** 0.8 (inactive)

**Q.** Which fold change permeability does the source give for `CC(C)(C)NCC(O)c1cc(O)cc(O)c1` (centres undefined) here?
**A.** 0.8 (inactive)

**Q.** Which fold change permeability does the source give for `CCC(=O)c1ccc2c(c1)N(CCCN(C)C)c1ccccc1S2` here?
**A.** 1.1 (inactive)

**Q.** For `Cn1cnc2c1c(=O)[nH]c(=O)n2C`, which fold change permeability is on record?
**A.** 1.3 (active)

**Q.** Which fold change permeability does the source give for `Cc1cc(C)nc(SCC(=O)Nc2ncc(Cc3cccc4ccccc34)s2)n1` here?
**A.** 1.4 (active)
